Among the test systems are HCT-15 colon; HT29 colon; SNB-75 CNS; SNB-19 CNS; PC-3 prostate; SK-MEL-5 melanoma; UACC-62 melanoma; SK-MEL-28 melanoma.
Assay in all cases: NCI-60 one-dose screen, 48 h (100 = growth as untreated, 0 = no growth, -100 = all killed)
The test system of a further assay is U251 CNS. To be noted: 10 µM unless noted.
Another assay relates to LOX IMVI melanoma. Particulars: 10 µM unless noted.

Values joined by “and” are separate entries in the source; they are usually repeats but may differ in a detail not shown here. Equal entries are not always repeated. Compounds without any hit were thinned out: in the full panel of roughly 83,000, 20% have a hit.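 Each cell line was grown in a 96-well plate and treated with one concentration of compound for 48 hours. Values below 10 were considered active.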 Unmarked numbers belong to inactive results. Active and inactive are the calls of the source.

Regarding `CC(NC(=O)CCl)c1ccccc1` (centres undefined), the growth was 94.9% in the assay with HCT-15 colon (10 µM unless noted); 104% in the assay on HT29 colon (10 µM unless noted); 85.6% in the assay with SNB-75 CNS (10 µM unless noted); 103% in the assay on SNB-19 CNS (10 µM unless noted); 103% in the assay with U251 CNS; 95.2% in the assay with PC-3 prostate (10 µM unless noted). The growth was 93.7% with SK-MEL-5 melanoma (10 µM unless noted), 102% in the assay on UACC-62 melanoma (10 µM unless noted), 98.2% in the assay on LOX IMVI melanoma and 111% in the assay with SK-MEL-28 melanoma (10 µM unless noted).

As to `CCC/C(=N/NC(N)=O)c1ccco1`, the growth in the assay with HCT-15 colon (10 µM unless noted) is 103%; with HT29 colon (10 µM unless noted), 93.7%; in the assay on SNB-75 CNS (10 µM unless noted), 75.2%; with SNB-19 CNS (10 µM unless noted) it was 90.1%; with U251 CNS, 91.8%; in the assay with PC-3 prostate (10 µM unless noted), 86.8%. The growth is 99.5% in the assay on SK-MEL-5 melanoma (10 µM unless noted), 92.7% in the assay with UACC-62 melanoma (10 µM unless noted), 98.1% with LOX IMVI melanoma and 97.7% with SK-MEL-28 melanoma (10 µM unless noted).

As to `NCCCCCC(=O)O`, the growth with HCT-15 colon (10 µM unless noted) is 103% [middle of 4 runs]; with HT29 colon (10 µM unless noted), 100% [middle of 4 runs]; with SNB-75 CNS (10 µM unless noted) it was 93.6% [middle of 4 runs]; with SNB-19 CNS (10 µM unless noted), 103% [middle of 4 runs]; in the assay on U251 CNS, 107% and 104% and 91.4%; in the assay with PC-3 prostate (10 µM unless noted), 106% [middle of 4 runs]. Besides, the growth in the assay on SK-MEL-5 melanoma (10 µM unless noted) is 108% and 109% and 110%; in the assay with UACC-62 melanoma (10 µM unless noted) it was 112% [middle of 4 runs]; in the assay on LOX IMVI melanoma, 100% [middle of 4 runs]; in the assay with SK-MEL-28 melanoma (10 µM unless noted) it was 112% and 109% and 119%.

In the case of `O=[N+]([O-])c1ccc(NC2CCCCC2)nc1`, the growth was 106% and 102% in the assay on HCT-15 colon (10 µM unless noted); 106% and 104% with HT29 colon (10 µM unless noted); 102% and 96.9% in the assay with SNB-75 CNS (10 µM unless noted); 103% and 108% with SNB-19 CNS (10 µM unless noted); 107% and 101% in the assay on U251 CNS; 105% and 98% with PC-3 prostate (10 µM unless noted). For the same compound, the growth with SK-MEL-5 melanoma (10 µM unless noted) was 112% and 106%; in the assay on UACC-62 melanoma (10 µM unless noted), 104% and 92.2%; in the assay with LOX IMVI melanoma, 94%; with SK-MEL-28 melanoma (10 µM unless noted) it was 128% and 111%.

Regarding `COC(=O)c1cc(C(=O)OC)cc([N+](=O)[O-])c1`, the growth in the assay with HCT-15 colon (10 µM unless noted) was 105%; in the assay with HT29 colon (10 µM unless noted), 111%; with SNB-75 CNS (10 µM unless noted), 72.5%; with SNB-19 CNS (10 µM unless noted), 118%; with U251 CNS, 94.4%; in the assay with PC-3 prostate (10 µM unless noted), 98.7%. Moreover, the growth in the assay with SK-MEL-5 melanoma (10 µM unless noted) was 109%; in the assay on UACC-62 melanoma (10 µM unless noted), 102%; with LOX IMVI melanoma, 104%; in the assay on SK-MEL-28 melanoma (10 µM unless noted), 108%.

As for `Nc1nc(=S)c2[nH]cnc2[nH]1`, the growth is 13% and 12.5% in the assay on HCT-15 colon (10 µM unless noted); 9.45% (active) and 8.24% (active) with HT29 colon (10 µM unless noted); 29.1% and 26.5% with SNB-75 CNS (10 µM unless noted); 98.2% and 102% with SNB-19 CNS (10 µM unless noted); 47.2% and 51% with U251 CNS; 33.2% and 32.1% with PC-3 prostate (10 µM unless noted). Besides, the growth with SK-MEL-5 melanoma (10 µM unless noted) is -2% (active) and -29% (active); in the assay with UACC-62 melanoma (10 µM), -21.9% (active); with UACC-62 melanoma (250 µM), -67.7% (active) and -100% (active); with LOX IMVI melanoma, 8.31% (active) and 5.43% (active); in the assay on SK-MEL-28 melanoma (10 µM unless noted), 29%.

Take `COC1C(OC(N)=O)C(O)C(Oc2ccc3c(O)c(NC(=O)c4ccc(O)c(CC=C(C)C)c4)c(=O)oc3c2C)OC1(C)C` (centres undefined): the growth in the assay with HCT-15 colon (10 µM unless noted) was 23.6% and 96%; in the assay on HT29 colon (10 µM unless noted), 105% and 110%; with SNB-75 CNS (10 µM unless noted) it was 28.8% and 77.2%; in the assay on SNB-19 CNS (10 µM unless noted) it was 101% and 92.7%; in the assay with U251 CNS, 42.5% and 101%; in the assay on PC-3 prostate (10 µM unless noted), 90.6% and 93.8%. Further, the growth in the assay with SK-MEL-5 melanoma (10 µM unless noted) was 103% and 98.2%; in the assay on UACC-62 melanoma (10 µM unless noted) it was 103% and 97.9%; in the assay with LOX IMVI melanoma it was 99.7% and 98.4%; in the assay on SK-MEL-28 melanoma (10 µM unless noted) it was 108%.

As for `CC1=CC(=O)C=CC1=Nc1ccc(N(C)C)cc1`, the growth in the assay with HCT-15 colon (10 µM unless noted) is 96.8% and 32.4%; in the assay on HT29 colon (10 µM unless noted), 105% and 45.1%; with SNB-75 CNS (10 µM unless noted), 123% and 76.4%; in the assay with SNB-19 CNS (10 µM unless noted), 97.1% and 73.4%; in the assay on U251 CNS, 21.2%; with PC-3 prostate (10 µM unless noted), 56% and 12.1%. Also, the growth with SK-MEL-5 melanoma (10 µM unless noted) was 89.4% and 17.6%; in the assay on UACC-62 melanoma (10 µM unless noted) it was 88.1% and 18.2%; with LOX IMVI melanoma, 83.4%; in the assay on SK-MEL-28 melanoma (10 µM unless noted), 96.8% and 74.7%.

As for `CS/C(=C\c1ccc(C(=O)c2ccc(C)cc2)n1C)S(C)=O` (centres undefined), the growth in the assay on HCT-15 colon (10 µM) was 87.6%; in the assay on HCT-15 colon (100 µM) it was 55.1%; in the assay with HT29 colon (10 µM) it was 94%; in the assay with HT29 colon (100 µM), 81.2%; with SNB-75 CNS (10 µM), 96.1%; in the assay with SNB-75 CNS (100 µM), 100%. Moreover, the growth with SNB-19 CNS (10 µM) was 91.3%; with SNB-19 CNS (100 µM), 77.5%; in the assay with U251 CNS, 74.7% [100 µM]; in the assay on PC-3 prostate (10 µM) it was 76.6%; in the assay on PC-3 prostate (100 µM), 71.1%; with SK-MEL-5 melanoma (10 µM), 81.2%. Further, the growth is 36.5% with SK-MEL-5 melanoma (100 µM); 83.3% in the assay on UACC-62 melanoma (10 µM); 61.4% in the assay with UACC-62 melanoma (100 µM); 99.4% in the assay with LOX IMVI melanoma; 84.7% in the assay with SK-MEL-28 melanoma (10 µM); 74.9% in the assay on SK-MEL-28 melanoma (100 µM).

On to `O=C(c1ccccc1)C1(Br)CCCCC1`, for which the growth in the assay with HCT-15 colon (10 µM unless noted) was 99.1%; with HT29 colon (10 µM unless noted), 120%; in the assay on SNB-75 CNS (10 µM unless noted) it was 95.2%; in the assay with SNB-19 CNS (10 µM unless noted), 92%; in the assay on U251 CNS, 95.6%; in the assay on PC-3 prostate (10 µM unless noted), 99.2%. Besides, the growth with SK-MEL-5 melanoma (10 µM unless noted) is 95.7%; in the assay with UACC-62 melanoma (10 µM unless noted), 90.5%; with LOX IMVI melanoma it was 86.7%; in the assay with SK-MEL-28 melanoma (10 µM unless noted) it was 101%.
